“And” between values parts separate entries of the source, which are not always exact repeats. Equal entries are not always repeated. The campaign covered roughly 410,000 compounds. About 18,000 (4.4%) were called active. Inconclusive results (about 7%) are left out. No stated cut-off is given here; in the data, active means activity change below about -60%; inconclusive means no clear call, values can overlap the other calls; inactive means above about -39%. Many of the other results were omitted from the sample, so actives are more common in it than they were. Some compounds were tested as several samples or in several runs, with calls that do not always agree.

Here are results for 83 compounds from PubChem BioAssay AID1259415 (National Center for Advancing Translational Sciences (NCATS), 2018).
On the % scale 0 is the no-effect control and ±100 the full control effect.

This experiment in a line: qHTS Assay for inhibitors of the human cytomegalovirus (HCMV). Conditions: HFF cells, HCMV-luciferase reporter, 72 h; at 57.5 µM; stronger effect = lower value. The source says:
NCGC Assay Overview: Infection with human cytomegalovirus (HCMV) continues to pose significant threats for pregnant women and immunocompromised hosts. HCMV causes serious morbidity and mortality in transplant recipients, and congenital HCMV is the leading infectious cause of mental retardation and deafness in children. In the 1990s, the annual costs associated with the disease burden of congenital CMV were estimated at around $2 billion. A HCMV vaccine is not available yet and HCMV therapies result in intolerable side effects and emergence of drug resistant viruses. […] Towards this goal we have developed and characterized a luciferase HCMV reporter that was initially used in 96 well plates and then optimized to 1536-well plates for utilization in screening of the MLSMR collection, the NGCG diversity collection and the NCGC Pharmaceutical Collection of approved and investigational drugs.
NCGC Assay Protocol Summary:
This is a cell-based assay for HCMV inhibition in HFFs cells. The screening used 2 compound doses and the HCMV-luciferase at MOI of 1 PFU/cell. Cells were treated and infected with HCMV. At 72 h post infection cell lysates were collected and luciferase activity was determined using the Glomax-Multi + Detection System (Promega, Madison, WI). Data were normalized to the controls for basal activity (buffer only) and known HCMV inhibitors Salinmoycin.
1536-well assay protocol for the assay:
(1) Add 3 ul CMV/HFF cell culture. 1000 cells/well in DMEM nirmal media.
(2) Incubate 16 hr at 37C.
(3) Add 23 nl control compound, 10uM of Salinomycin.
(4) Add 23 nl compounds in DMSO solution.
(5) Add 3 ul CMV suspension. Final 1 puf/ul, Virus stock 2000pfu/ul
(6) Incubate 72 hrs at 37C.
(7) Add 4 ul OneGlo Luc Reagent.
(8) Incubate 5 min at room temperature.
As for `Cc1cccc(OP(=O)(Nc2c(C)n(C)n(-c3ccccc3)c2=O)Oc2cccc(C)c2)c1`, the activity change, negative = inhibition was -36.3% (inactive).
On to `O=C(CSc1nc2c(c(=O)[nH]1)CN(Cc1ccc3c(c1)OCO3)CC2)Nc1cc(F)ccc1F`, for which the activity change, negative = inhibition is -1.41% (inactive).
With `Cc1cccc(OP(=O)(Oc2cccc(C)c2)OC(c2ccccc2)C(F)(F)F)c1` (stereo not drawn) the figure was 19.6% (inactive); with `CCOC(=O)c1c(NC(=O)CSc2cn(CCNC(=O)c3cccc(C(F)(F)F)c3)c3ccccc23)sc2c1CCC2`, -7.22% (inactive).
Turning to `COc1cc(C2OC(c3cc(OC)c(OC)c(OC)c3)C(C)C2C)cc(OC)c1OC` (stereo not drawn), the activity change, negative = inhibition was 54.8% (inactive).
The figure for `O=C(COC(=O)CN1C(=O)C2CCCCC2C1=O)Nc1ccc(F)c(F)c1F` (stereo not drawn) is -3.46% (inactive); for `O=C1COCc2cc(-c3cccc(F)c3)ccc2N1CCN1CCOCC1` it is -29.7% (inactive); for `N#C/C(=C/c1ccc(N2CCCCC2)o1)C(=O)NCCc1c[nH]c2ccccc12` it is -60.4% (active).
With `Cc1ccc(S(=O)(=O)c2nc(-c3cccs3)oc2N2CCCCC2)cc1` the figure was -15.8% (inactive); with `O=C(CCS(=O)(=O)c1cc(Br)cc2c1N(C(=O)C1CC1)CC2)Nc1ccc(C(F)(F)F)cc1`, 1.29% (inactive).
Take `COc1cccc2sc(Nc3nc(C)c(C(C)=O)s3)nc12`: the activity change, negative = inhibition is -77% (active).
With `CC1CCC(C(C)C)C(=O)/C1=C\c1ccc(NC(=O)CCC(=O)O)cc1` (stereo not drawn) the figure was -26.4% (inactive).
The figure for `CCCCCOC(=O)C1=C(C)Nc2nnnn2C1c1ccc(OC)c(OC)c1OC` (stereo not drawn) is 13.7% (inactive).
The figure for `COc1ccccc1Cc1c(-c2ccc(Cl)cc2)nc2c3ccccc3ccn12` is 22.4% (inactive).
In the case of `COc1ccc(N2C(=O)CCC(C(=O)N(C)C3CCCCC3)C2c2ccc(OC)c(OC)c2)cc1` (stereo not drawn), the activity change, negative = inhibition is -12.4% (inactive).
The figure for `COc1ccc(S(=O)(=O)N2CCOCC2)cc1NC(=O)CSc1nnc(NC2CC2)s1` is 18.1% (inactive); for `COc1ccccc1NC(=O)COc1ccc(C(=O)OCC(=O)N(C(C)C)C(C)C)cc1OC` it is -9.98% (inactive).
With `CCCN1C(=O)C(O)(CC(=O)c2ccc(CC)cc2)c2cc(Br)ccc21` (stereo not drawn) the figure was -70.2% (active); with `Oc1c(C(c2ccccc2Cl)N2CCOCC2)sc2nc(-c3ccco3)nn12` (stereo not drawn), -16.1% (inactive).
The figure for `COc1ccc(-c2noc(CCCC(=O)NC3CCCC3)n2)cc1OC` is -17% (inactive); for `CC(C)C(c1nnnn1Cc1ccccc1)N1CCC(C(N)=O)CC1` (stereo not drawn) it is 55.3% (inactive).
On to `Cc1ccc(CCNC(=O)C2CCN(c3nnc(-n4cccc4CNc4ccc(C)cc4)s3)CC2)cc1`, for which the activity change, negative = inhibition was -72.7% (active).
The figure for `CCOC(=O)c1c(-c2cccc(N)c2)cn2ccccc12` is 17.2% (inactive); for `CC(=O)N1CCCc2cc(S(=O)(=O)N3CCC(C(=O)NCc4ccc(C)cc4)CC3)ccc21` it is -4.1% (inactive); for `Cc1nnc(SCc2cc(=O)c3cc(F)ccc3[nH]2)n1C` it is 17.7% (inactive).
With `O=c1c2ccccc2nc(-c2ccccc2)n1-c1ccccn1` the figure was -62.3% (active); with `CCOC(=O)N1CCN(C(c2ccnc3ccccc23)c2nnnn2-c2c(C)cccc2C)CC1` (stereo not drawn), -0.353% (inactive).
With `Cc1ccc(F)cc1S(=O)(=O)N1CCC(c2nc3ccccc3s2)CC1` the figure was -23.3% (inactive); with `Cc1cc(Nc2ccc(Br)cc2F)n2ncnc2n1`, 3.15% (inactive); with `CCOC(=O)N1CCc2c(sc3c2C(=O)NC(c2ccccc2F)N3)C1` (stereo not drawn), -3.15% (inactive).
For the compound `CCC1CCCCN1S(=O)(=O)c1ccc(NC(=O)c2cc(=O)c3ccccc3o2)cc1` (stereo not drawn), the activity change, negative = inhibition is -21.4% (inactive).
The figure for `C=CS(=O)c1sc(Cl)c(N2CCOCC2)c1[N+](=O)[O-]` (stereo not drawn) is -29.1% (inactive); for `COc1ccc(CNC(=O)c2cc3cccc(OC)c3oc2=O)cc1` it is -88.7% (active); for `CCNS(=O)(=O)c1cc(-c2nnc(Nc3cccc(C(F)(F)F)c3)c3ccccc23)ccc1C` it is 34.1% (inactive).
The figure for `O=S(=O)(Nc1ccc2nc(-c3ccco3)[nH]c2c1)c1ccccc1` is 16.8% (inactive); for `CC(C)C(=O)Nc1nc2c(s1)CC(C(C)(C)C)CC2` (stereo not drawn) it is 36.6% (inactive).
With `N#Cc1ccc(CC(O)c2nc(C(=O)Nc3ccccc3)cs2)cc1` (stereo not drawn) the figure was -100% (active).
With `CC(C)(C)c1cc(C(=O)NN)n(Cc2ccc(Cl)cc2Cl)n1`, the activity change, negative = inhibition is -79.4% (active).
The figure for `Cc1nn2c(=O)cc(COC(=O)c3ccccc3NC(=O)COc3ccccc3C)nc2s1` is 31.1% (inactive); for `COc1ccc(CCNc2ncnc3c2cnn3-c2ccc(C)cc2)cc1` it is -8.18% (inactive); for `CC(=O)c1cccc(NC(=O)C2CCCN(S(=O)(=O)c3cccc4nonc34)C2)c1` (stereo not drawn) it is 8.09% (inactive).
Turning to `O=c1[nH]c2ccccc2n1C1CCN(C(c2ccccc2)c2nnnn2Cc2ccccc2)CC1` (stereo not drawn), the activity change, negative = inhibition was -93.7% (active).
`CCOc1ccc(CNC(=O)C2CCN(c3nnc(-n4cccc4CNc4ccc(C)cc4)s3)CC2)cc1OC`: the activity change, negative = inhibition is -18.2% (inactive).
`COc1ccc(CCNS(=O)(=O)c2cccc([N+](=O)[O-])c2)cc1`: the activity change, negative = inhibition was -2.78% (inactive).
Regarding `COc1ccc(C2Sc3ccccc3NC3=C2C(=O)c2ccccc23)c(OC)c1OC` (stereo not drawn), the activity change, negative = inhibition was -74.4% (active).
With `COc1cccc(NC(=O)C2CCN(c3cc(C)nc4c(-c5ccc(Cl)cc5)c(C)nn34)CC2)c1` the figure was -5.4% (inactive).
Take `O=C(Cn1c[n+](CC(=O)c2ccc([N+](=O)[O-])cc2)cn1)c1ccc([N+](=O)[O-])cc1`: the activity change, negative = inhibition is -34.4% (inactive) and -92.6% (active).
As to `COc1ccc(Sc2ccc(NC(=O)c3cccc(Cl)c3)cc2C#N)cc1`, the activity change, negative = inhibition is -22.8% (inactive).
In the case of `COC(=O)CC(=O)N1CCN(c2ccc(Cl)c(Cl)c2)CC1`, the activity change, negative = inhibition was -31.5% (inactive).
The figure for `O=C(Nc1cccn(Cc2ccccc2Cl)c1=O)NC1CCCCC1` is -37.7% (inactive).
The figure for `O=[N+]([O-])c1ccc2nc(-c3ccccn3)[nH]c2c1` is -79.3% (active).
As to `C[C@H]1CN([C@@H](C)CO)C(=O)CCCn2nncc2CO[C@@H]1CN(C)C(=O)Nc1ccc(N2CCN(C)CC2)cc1`, the activity change, negative = inhibition is -20.2% (inactive).
With `Cc1cccc(-n2ccnc2SCC(=O)Nc2cccc3ccccc23)c1C` the figure was -0.357% (inactive).
For the compound `CC1(C)CC(=O)C=C(c2ccc(Cl)c(C(F)(F)F)c2)C1`, the activity change, negative = inhibition was -4.75% (inactive).
The figure for `COc1cccc(C(=O)NCC(=O)OCc2cc(=O)n3ccsc3n2)c1` is 8.23% (inactive).
As to `COc1ccc(CNC(=O)CSc2nc3ccccc3nc2Cc2ccccc2)cc1`, the activity change, negative = inhibition is -15% (inactive).
The figure for `O=C(CC1Oc2ccccc2NC1=O)NCc1ccc(F)cc1` (stereo not drawn) is -9.67% (inactive).
With `CCOC(=O)c1ccccc1NC(=O)c1nn(-c2ccc(OC)c(Cl)c2)c(=O)c2c1c1ccccc1n2C` the figure was 11.6% (inactive).
The figure for `COc1ccc(N(C)C(=O)C2CCN(S(=O)(=O)c3cc(Br)cc4c3N(C(C)=O)CC4)CC2)cc1` is 8.13% (inactive); for `COc1ccc(-n2nc(C(=O)NCCc3ccc(Cl)cc3)c3c4ccccc4n(C)c3c2=O)cc1Cl` it is 1.81% (inactive); for `Cc1nc(-c2nnc(SCC(=O)Nc3cc(C(F)(F)F)cc(C(F)(F)F)c3)n2C)cs1` it is 18.5% (inactive).
Turning to `CCCc1nn2c(=O)cc(COC(=O)c3ccc(NC(=O)COc4ccc(F)cc4)cc3)nc2s1`, the activity change, negative = inhibition was -24.2% (inactive).
With `O=S(=O)(Nc1ccc(-c2ccc(N3CCOCC3)nn2)cc1)c1cc(Cl)ccc1Cl` the figure was -19.8% (inactive).
For `CC(C)CNc1ncnc2c1nnn2C`, the activity change, negative = inhibition was -27.2% (inactive).
The figure for `CN(C)S(=O)(=O)c1ccc(C(=O)N(Cc2cccnc2)c2nc3c(F)cc(F)cc3s2)cc1` is 0% (inactive); for `CC1(C(=O)NCc2cccc3ccccc23)CCN1Cc1ccc(-c2ccccc2)o1` (stereo not drawn) it is -20.5% (inactive); for `O=C(Nn1c(-c2ccc(Cl)cc2)nc2ccccc2c1=O)c1cccnc1Cl` it is -11.2% (inactive).
The figure for `Cc1cccc(CSc2nc3ccncc3n2CC(=O)N(C)C2CCCCC2)c1` is 19.5% (inactive); for `CC(C)CCC(C)NC(=O)c1ccc2nccnc2c1` (stereo not drawn) it is 43% (inactive).
With `CC1=CC(C)(C)Nc2ccc(OC(=O)CN3C(=O)C4CCCCC4C3=O)cc21` (stereo not drawn) the figure was -63% (active).
Take `COc1cc(NC(=O)c2cncc(-c3ccc(C#N)cc3)c2)cc(C(=O)Nc2cccc(C(F)(F)F)c2)c1`: the activity change, negative = inhibition is -78.9% (active) and -65.8% (active).
The figure for `Cc1cccc(N2CCN(C(=O)CCSCc3ccccc3F)CC2)c1C` is 11.2% (inactive); for `COc1ccc(C(=O)C[n+]2ccc(N)c(C)c2C)cc1` it is -93.4% (active); for `CCOC(=O)c1c(C2CC2)csc1NC(=O)CSCc1c(C)noc1C` it is 42.9% (inactive).
For the compound `COc1ccc(N2CCN(Cc3nc4c(c(=O)[nH]c(=O)n4C)n3Cc3ccc(Cl)cc3)CC2)cc1`, the activity change, negative = inhibition was -12.8% (inactive).
The figure for `COc1ccc(C(C(=O)NC2CCCCC2)N(C(=O)CCl)c2ccccc2Cl)cc1` (stereo not drawn) is -97.5% (active).
The figure for `Nc1[nH]c(C(=O)c2ccccc2)c(-c2ccc(Br)cc2)c1C(=O)NC1CC1` is -20.4% (inactive); for `Cc1cccc(-c2nnc(SCC(=O)N3CCCc4ccccc43)o2)c1` it is -13.3% (inactive).
The figure for `CCc1ccc(S(=O)(=O)n2ccnc2)cc1` is -4.04% (inactive); for `CCC(=O)N1CCc2cc(Br)cc(S(=O)(=O)NCc3ccc(Cl)cc3)c21` it is -9.15% (inactive).
Consider `CCN(CC)CCNc1ncnc2c1cnn2-c1cc(Cl)ccc1C`, for which the activity change, negative = inhibition is -19.7% (inactive).
In the case of `Cn1c(C(=O)N2CCC(C(=O)N3CCN(c4ccccc4)CC3)CC2)cc2sccc21`, the activity change, negative = inhibition is -22.9% (inactive).
With `O=C(COc1ccccc1F)Nc1ccc(C(=O)OCc2cc(=O)n3nc(C4CC4)sc3n2)cc1` the figure was 10.3% (inactive).
